High-throughput results from PubChem BioAssay.
L major viab: reduces viability of Leishmania major promastigotes. resazurin fluorescence viability. inhibition, % at 10 µM. actives 9% (n = 200,000). AID 1063; in the data active = inhibition above about 50%;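 also: promastigotes grown with compound for 44 hours at 28 °C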
CHOP inh: CHOP inhibition in unfolded protein response; AID 2732; CHO-K1 CHOP-promoter luciferase, tunicamycin-induced, 15-18 h; actives 3.8% (n = 220,000); inhibition, % at 10 µM;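 active = compounds that reduced the stress-induced luciferase reporter signal by more than about 70% of percent inhibition, limit read from the data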;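 also: 0% = tunicamycin plus vehicle and 100% = wells without tunicamycin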
WT yeast gro inh: growth inhibition of WT yeast, mitochondrial fusion screen; mitochondrial fusion phenotypic screen, WT strain; inhibition, % at 10 µM; actives 2.1% (n = 190,000); in the data active = inhibition above about 58%; tested in S. cerevisiae
Arbovirus inh: antivirals against arbovirus infection; AID 1251; arbovirus infection cell-based antiviral screen; inhibition, % at 10 µM; actives 0.37% (n = 200,000); in the data active = inhibition above about 30%
* marks the source's active call; other numbers are inactive results; / = no result shown. In the library only some 12% were active in any assay of this set; here they are far more common.

SMILES | L major viab | CHOP inh | WT yeast gro inh | Arbovirus inh
c1ccc2c(c1)ncn2CCCOc1ccc2c(c1)CCC2 | 16.7 | 51.1 | 65.3* | 3.9
Cc1ccc(S(=O)(=O)c2nc(C)oc2NCc2ccccc2)cc1 | -0.3 | -7.0 | -6.4 | 5.2
Cc1ccc2nc(-c3sc4nc(C)cc(C)c4c3N)[nH]c2c1 | -2.4 | 91.5* | 9.8 | -5.8
O=C(NC1CC1)C1CCN(C2CCN(C(=O)/C=C/c3cccc(F)c3F)CC2)CC1 | 81.7* | 15.0 | -6.9 | 4.2
CC(C)CC(=O)NC(=S)Nc1ccc(N2CCN(C(=O)c3cccs3)CC2)cc1 | / | 76.5* | / | /
O=C(O)c1sc2cc(C(F)(F)F)cnc2c1-c1cccs1 | -2.8 | 9.5 | 7.4 | 5.6
CC1=NOC(=O)/C1=C\c1ccc(-c2ccc(Br)cc2C(=O)O)o1 | -3.8 | -9.7 | -12.5 | 6.0
O=C(Nc1ncc(Cc2ccccc2)s1)c1cccs1 | 5.8 | -33.2 | 48.7 | -13.0
O=[N+]([O-])c1ccc(O)c(/C=N/Nc2ccc(Cl)nn2)c1 | 100.0* | 75.1* | 5.7 | -17.3
COc1cccc(OC)c1OCCCCn1cnc2ccccc2c1=O | -3.1 | 7.9 | 5.2 | -0.8
CCCCCCC1CCC(c2nc(-c3ccncc3)no2)CC1 (centres undefined) | -11.8 | -3.3 | 78.7* | 21.1
COc1cc(C)ccc1OCCOc1ccccc1Cl | -1.5 | 76.1* | 14.6 | -5.7
C#Cc1ccc([C@@H]2C=C(C(=O)N3CCOCC3)O[C@H](OCC)[C@H]2CCCO)cc1 | 0.9 | -1.2 | -1.0 | 3.0
CN(C(=O)COc1ccccc1C(=O)NCCc1ccccc1)c1ccccc1 | 4.7 | -19.1 | -9.3 | -6.8
CC1CC(C)CN(S(=O)(=O)c2ccc(NC(=S)NC(=O)c3ccccc3)cc2)C1 (centres undefined) | -0.6 | 10.9 | -2.0 | -7.2
O=C(Nc1nnc(-c2ccc(Cl)cc2)o1)C1CCCCC1 | / | -9.8 | 15.8 | -3.7
C#CCOCCOCCOCCNc1nc(N2CCN(C(=O)[C@H]([C@@H](C)CC)n3cc([C@@H](N)CO)nn3)CC2)nc(N2CCN(C(=O)[C@H](Cc3cc4ccccc4[nH]3)n3cc([C@@H](N)Cc4ccc(O)cc4)nn3)CC2)n1 | / | 0.8 | / | /
O=C1C2C3C=CC(C4CC34)C2C(=O)N1Cc1ccco1 (centres undefined) | -4.0 | 13.2 | -22.2 | -0.3
C/C(O)=C(/C=Nc1ccccc1)C(=O)Nc1ccccc1 | -2.6 | 29.2 | 4.2 | 20.1
OCCCCNCc1ccc(OCc2ccccc2)cc1 | 90.0* | -15.1 | 3.5 | -19.4
COc1ccc(C2=Nc3ccccc3OC2)cc1 | 98.0* | 52.1 | 55.1 | -11.4
CCC(C)C(NC(=O)c1ccccc1NC(=O)c1ccc(OC)cc1)C(=O)NCc1ccco1 (centres undefined) | 5.8 | 71.2* | -90.9 | -3.8
CC1Cc2ccccc2N1C(=O)CN1C(=O)COc2ccccc21 (centres undefined) | -2.4 | -1.0 | -7.0 | 12.9
C=C(C)Cn1c(-c2ccncc2)n[nH]c1=S | -7.4 | 22.1 | -11.9 | 8.5
COc1cc2c(cc1OC)C1(CCCC1)C(N)=C2C#N | 99.6* | 70.0* | -6.8 | -8.5
SMILES | L major viab | CHOP inh | WT yeast gro inh | Arbovirus inh
COC(=O)C1=C(O)CSC1=Nc1ccc(C)cc1 | 57.6* | 37.9 | -11.9 | 6.6
OCC1(Cc2ccccc2)CCCN(Cc2cnn(-c3ccccc3)c2)C1 (centres undefined) | 89.0* | -2.7 | 11.8 | -20.8
CC(C)CC(=O)NC(=S)Nc1ccc(S(=O)(=O)N2CCN(C)CC2)cc1 | 66.6* | 4.0 | -1.7 | 10.1
CN(C)S(=O)(=O)c1ccc(C(=O)OCC(=O)NCc2ccco2)cc1 | 7.7 | 4.8 | 4.6 | 7.2
CCC(C)C(Nc1ccc(C(=O)OC)cc1[N+](=O)[O-])C(=O)OC (centres undefined) | 1.0 | 89.2* | 0.8 | -1.3
COc1ccc(N(C(=O)c2ccco2)C(C(=O)NC2CCCC2)c2ccc(N(C)C)cc2)cc1 (centres undefined) | 54.1* | 10.3 | 5.3 | -8.7
CCN1CCN(c2nc(S(=O)(=O)c3ccc(C)cc3)c(Cl)s2)CC1 | 1.1 | -4.9 | -10.3 | 13.1
CCCc1[nH]nc2c1C(c1ccccc1OCC)C(C#N)=C(N)O2 (centres undefined) | 53.5* | 25.9 | 0.9 | -2.6
BrC(/C=N/N1CCN(Cc2ccccc2)CC1)=C/c1ccccc1 | / | 18.7 | / | /
CCN(CC)S(=O)(=O)c1ccc(C(=O)Nc2cc(C)cc(C)c2)cc1 | 8.6 | -21.7 | -10.9 | -17.8
COc1ccc(S(=O)(=O)N(C)c2ccc(C(=O)N3CCCCC3)cc2)cc1OC | / | 38.2 | / | /
O=C(/C=C/c1ccccc1[N+](=O)[O-])NCCN1C(=O)S/C(=C\c2ccc(F)cc2)C1=O | -4.7 | -56.6 | -46.4 | -8.0
CC1CCc2c(sc3ncn(N)c(=N)c23)C1 (centres undefined) | / | 15.4 | / | /
COc1ccc(N2C(=O)C(CN3CCN(C)CC3)C2c2ccccc2)cc1 (centres undefined) | 95.3* | 3.0 | 4.6 | -4.8
Cc1ccccc1-c1cc(C(=O)Nc2sc(C(=O)OC(C)C)c(C)c2C#N)c2ccccc2n1 | 40.2 | 66.2 | 27.8 | 5.7
CCc1ccc(C(=O)c2cncc(Br)c2)cc1 | 12.3 | 73.8* | -11.8 | 18.2
S=C(NN=C(C1CC1)C1CC1)Nc1ccccc1 | 66.6* | -26.9 | -1.9 | -2.3
CCOC(=O)c1cccc(NC(=O)CCc2nc(-c3ccccc3F)no2)c1 | -2.8 | 39.7 | -8.4 | 7.4
c1ccc(C2Nc3ccccc3-c3nc4ccccc4n32)cc1 (centres undefined) | 68.9* | 27.3 | 31.8 | 8.5
COc1cc(CNCCSc2nnnn2C)cc(Br)c1OCc1ccccc1F | 89.6* | 16.2 | 31.7 | 4.4
C/C(=N\N=C(/N)SC1CC(=O)N(c2ccccc2)C1=O)c1cccs1 (centres undefined) | 14.4 | 45.5 | 22.2 | 17.4
Cc1cc(C)n(-c2ccc(S(=O)(=O)N3CCOCC3)cc2[N+](=O)[O-])n1 | / | 1.0 | / | /
COC(=O)c1ccc(-n2c(C)cc(/C=N/Nc3nc(C)cc(=O)[nH]3)c2C)cc1 | / | -2.8 | / | /
CC(=O)N1c2ccc(Cl)cc2C2C=CCC2C1c1cccc2ccccc12 (centres undefined) | 22.3 | 84.7* | 4.8 | -17.6
CC(C)C(NS(=O)(=O)c1cccs1)C(=O)NCc1ccc2c(c1)OCO2 (centres undefined) | -2.5 | -22.5 | -2.7 | -2.1
CC(=O)Nc1cc(C(=O)NCc2ccco2)ccc1Sc1ccc(Cl)cc1 | 92.4* | 30.1 | 4.7 | -6.5
COc1cc(C(CCN2CCCCC2)c2c(OC)cc(OC)c3c(C)cc(=O)oc23)cc(OC)c1OC (centres undefined) | / | 22.0 | / | /
